Screening data: PubChem, several laboratories
Shown are actives, neighbours in structure and some others; about 2.8% of the full set was active somewhere.
KKLEB tox: reduces viability of KKLEB cystic fibrosis airway cells. activity change (cytotoxicity), % at 5 µM. hit rate 0.36% among 360,000. AID 602141. KKLEB CF airway cells viability, ATPlite luminescence, overnight; stronger effect = lower value; cells stimulated with P. aeruginosa culture filtrate;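 active = corrected activity change at or below -50% at 5 µM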
HIF-2a inh: HIF-2a inhibition | AID 624352 | inhibition, % at 18.8 µM | 786-0 RCC cells HIF-2a reporter, luciferase luminescence, overnight | hit rate 0.72% among 360,000;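 active = inhibition of the luminescence signal of 40% or more relative to plate controls, in a single-dose primary screen at 18.75 µM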
CF NFkB inh: inhibitors of cystic fibrosis induced NF-kB; inhibition, % at 5 µM; AID 588850; KKLEB NF-kB-GFP reporter, PAF-induced, GFP fluorescence overnight; hit rate 0.86% among 360,000;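 active = at least 50% inhibition at 5 µM, scaled per plate between neutral and stimulator controls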;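 note: PAF is a Pseudomonas aeruginosa culture filtrate used as stimulus; plate controls were PAF-stimulated DMSO wells for no effect and unstimulated DMSO wells for full effect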
Shn3 inh set2: inhibitors of Schnurri-3 3'UTR reporter in osteoblasts; Clone20 osteoblast Shn3 3'UTR firefly luciferase, 24 h; inhibition, % at 12.5 µM; hit rate 0.52% among 360,000;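 active = mean inhibition of at least 75% with every replicate also reaching 75%; inconclusive = mean inhibition at least 75% but some replicate below; inactive = mean inhibition below 75%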;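 note: 0% = median of neutral control wells and 100% = pilot-screen positive control compound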
Peg3 promoter: reduces Peg3 promoter-driven luciferase expression in HeLa; HeLa PEG-Prom luciferase reporter, luminescence, overnight; inhibition, % at 20 µM; hit rate 1.7% among 360,000; AID 588405;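 active = inhibition of at least 50% at 20 µM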
TRPM1 prom inh: reduces MITF-dependent TRPM1 promoter luciferase signal | SK-MEL-5 TRPM1 promoter luciferase, 24 h | inhibition, % at 12.5 µM | hit rate 0.83% among 330,000;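 active = mean inhibition across replicates of 60% or more, whatever share of single replicates reaches that level; inconclusive = some that reach 60%, reason not given; inactive = mean inhibition across replicates below 60%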
An asterisk follows results filed as active; u = inconclusive; x = no result shown.

SMILES | KKLEB tox | HIF-2a inh | CF NFkB inh | Shn3 inh set2 | Peg3 promoter | TRPM1 prom inh
CC1=C(CC(=O)c2ccc(Cl)cc2)C(=O)c2ccccc2C1=O | -31.4 | -144.4 | 64.9* | -2.9 | -259.1 | 27.1
O=C(COC(=O)Cc1ccc(Cl)cc1)NCc1cccs1 | 13.2 | 8.9 | 2.5 | -9.9 | -14.2 | 1.3
COCCN(C(=O)COC(=O)Cc1coc2cc(C)ccc12)c1c(N)n(Cc2ccccc2)c(=O)[nH]c1=O | 2.8 | 9.2 | 2.0 | -3.9 | -6.3 | -3.1
CC(C)C[C@H]1CN(CCCC[C@@H]2CNC(=O)C(=O)N2CC2CCCCC2)C(=O)C(=O)N1CC1CCCCC1 | x | 3.7 | x | x | x | x
Nc1nc(Cl)nc2c1ncn2[C@H]1C[C@H](O)[C@@H](CO)O1 | 23.7 | 12.5 | 19.4 | 87.8* | 15.8 | 16.1
Cc1nnc(NC(=O)CC23CC4CC(CC(C4)C2)C3)s1 | -3.9 | -1.5 | 13.0 | 12.4 | -5.3 | x
Cc1cc(C)c2c(=O)n3c(nc2c1)C(Cc1ccc(O)cc1)NC(=O)c1cc2ccccc2cc1-3 (stereo not drawn) | -1.6 | -9.6 | 4.7 | 54.3 | 67.4* | x
CCc1ccc(C2=NN(CCC(=O)NC(C)c3ccc4c(c3)OCCO4)C(=O)CC2)cc1 (stereo not drawn) | 4.0 | 17.7 | 6.8 | 9.1 | 0.6 | 5.9
Cc1ccc(S(=O)(=O)NCCC2=CCCCC2)cc1 | 8.3 | -6.1 | 8.2 | 6.2 | -11.8 | -3.6
Cc1ccccc1NC1=C/C(=N\S(=O)(=O)c2ccc(C(=O)O)cc2)c2ccccc2C1=O | -56.0* | 56.2* | 100.1* | -9.7 | 101.4* | 22.3
COc1ccc(C(=O)N/N=C(\C)c2ccccn2)cc1OC | -0.8 | 4.6 | -85.3 | 90.7* | 50.0 | 72.6*
Cn1nc(C(F)(F)F)c(/C=N/OC(=O)c2ccccc2)c1SCc1ccccc1Cl | 2.6 | -64.7 | 26.6 | 71.6 | 52.8* | 22.0
O=C(NC1CCCCC1)C(c1ccc(F)cc1)N(Cc1ccccc1)C(=O)CN1C(=O)c2ccccc2S1(=O)=O (stereo not drawn) | -22.7 | 5.6 | 7.9 | 0.7 | 67.6* | 5.9
O=C(Cc1ccc(Cl)c(Cl)c1)Nc1ccc2[nH]c(=O)[nH]c2c1 | 22.4 | 6.7 | -23.3 | -0.6 | -1.0 | 8.9
N#CC1=C(N)N2C(=C(C#N)C13CCN(Cc1ccccc1)CC3)Nc1ccccc12 | -2.3 | -25.5 | 16.5 | 8.6 | 0.3 | -4.0
CCOC(=O)c1cc2c(=Cc3ccc(N(C)C)cc3)c3ccccc3n2[n+]1C | -8.2 | -52.2 | -20.8 | u | 46.9 | 86.1*
C/C(=N\NC(=O)c1ccccc1Cl)c1ccccn1 | 4.4 | -158.1 | -26.4 | 92.5* | -19.5 | 57.0
CN1C(=O)/C(=N\OC(=O)c2cccc3ccccc23)c2ccccc21 | -32.7 | 39.8 | 7.9 | -3.0 | 74.4* | 37.1
O=c1c2cc(Cl)cc(Cl)c2nc2n1CCC2 | 14.3 | 14.8 | -4.9 | 8.8 | 24.7 | 18.2
Cn1ncc2c(N3CCN(c4ccc(Cl)c(Cl)c4)CC3)ncnc21 | -20.0 | -71.2 | 41.9 | 79.1 | 99.5* | -8.7
CCc1cc(C(=O)O)c(NC(=O)C(c2ccccc2)c2ccccc2)s1 | -66.1* | 15.0 | -1.5 | -9.8 | 14.6 | 4.6
CCn1nnnc1SCC(=O)N1CCCCC1 | 3.2 | 5.4 | 1.9 | -9.1 | -10.8 | -1.3
COC(=O)c1ccccc1NC(=O)N1c2ccccc2Sc2ccccc21 | 1.8 | 17.1 | 19.2 | 18.4 | 30.9 | 4.7
CCC(=O)c1ccc(OCc2ccc(C(=O)c3ccccc3)cc2)cc1 | -18.1 | -0.3 | 10.6 | 82.1 | 9.5 | 15.8
COc1ccc(CCNc2c(C)c(C)nc3ncnn23)cc1 | -18.4 | -11.2 | 14.6 | 80.8* | 19.5 | 22.5
SMILES | KKLEB tox | HIF-2a inh | CF NFkB inh | Shn3 inh set2 | Peg3 promoter | TRPM1 prom inh
CN(c1ccccc1)S(=O)(=O)c1cccc(NC(=O)c2ccc(Cl)c([N+](=O)[O-])c2)c1 | 7.3 | 0.3 | 1.9 | 73.4 | 93.3* | 25.1
COc1ccc(N(CCCN2C(=O)c3cccc4cccc(c34)C2=O)C(=O)c2cccnc2)cc1 | -15.4 | 9.6 | 18.8 | 40.4 | 38.1 | 13.8
O=C(CCC(=O)N1CCOc2ccc(Cl)cc21)NCCCN1CCC(Cc2ccccc2)CC1 | -21.0 | -10.6 | 34.6 | -15.0 | 74.7* | 6.5
O=C(Nc1ccccc1N1CCCCC1)c1ccc(Cl)c([N+](=O)[O-])c1 | -0.4 | 17.0 | -1.8 | -22.7 | 101.2* | 17.5
CC(/C=N/n1c(-c2cccnc2)n[nH]c1=S)=C\c1ccccc1 | 13.5 | -6.7 | 12.3 | 11.2 | 8.1 | -8.4
COc1ccccc1NC(=O)Nc1nc(CC(=O)N2CCN(c3ccccc3F)CC2)cs1 | 5.2 | -18.5 | -23.2 | 23.9 | 52.4* | -11.1
Cc1cc(O)c2c(c1)CC1C3CCC4CC(=O)CCC4(C)C3CC(=O)C21C (stereo not drawn) | -12.4 | 3.7 | 17.6 | 21.0 | 19.8 | 33.7
O=C(Cc1ccc([N+](=O)[O-])cc1)N/N=C/c1ccc([N+](=O)[O-])o1 | 1.0 | -13.0 | -15.3 | 1.1 | 4.3 | x
CCCCCCN1C[C@H](n2cc(-c3ccc(F)cc3)nn2)[C@@H](O)C[C@@H]1c1ccccc1 | -4.5 | -14.3 | 4.3 | 6.2 | 2.4 | x
N#Cc1c(NCc2ccccc2)ccnc1NCc1cccnc1 | 1.2 | 10.6 | 25.8 | 84.6* | 20.4 | 26.1
COc1ccc(N(C)S(=O)(=O)c2cccc(C(=O)OCC(=O)Nc3cc(C)ccc3OC)c2)cc1 | -1.0 | -3.0 | 22.6 | -8.1 | 35.5 | x
Cc1cccc(C)c1N(CC(=O)NCc1ccccc1)C(=O)c1csnn1 | 6.8 | 8.0 | -2.0 | 7.4 | 7.4 | 8.9
COc1cc(/C=C2\SC(N)=NC2=O)ccc1O | -15.7 | 30.8 | 73.4* | 1.8 | 15.6 | 3.8
O=C(NCc1ccccc1)C(C1CC1)n1c(CSCCOc2ccccc2)nc2ccccc21 (stereo not drawn) | x | 7.3 | x | x | x | x
CC(C)(C)OC(=O)NCc1ccc(NC(=O)c2nc[nH]c2C(=O)NCCCCNC(=O)c2[nH]cnc2C(=O)Nc2ccc(CNC(=O)OC(C)(C)C)cc2)cc1 | -33.7 | 1.1 | 76.6* | 23.3 | 93.3* | 31.9
COc1cccc(/C=C2/Sc3ccc(C(=O)NCCN4CCCC4)cc3NC2=O)c1 | -5.5 | 11.6 | 7.7 | 12.8 | 90.7* | 85.0*
O=C1c2ccccc2C(=O)c2c(NCCCN(CCO)CCO)cccc21 | -15.0 | -5.8 | -69.3 | -3.8 | 58.6* | 28.4
COc1ccc(OC)c(-c2cc(C(=O)Nc3ccc(F)cc3F)no2)c1 | -2.3 | -8.4 | -12.1 | -7.5 | 5.2 | -0.8
COc1ccccc1NC(=O)c1cc(Sc2nncn2C)nc2ccccc12 | -5.8 | 3.7 | 5.6 | 19.6 | 20.7 | 14.9
COc1cccc(C(=O)Oc2c(CN3CCOCC3)cc(Cl)c3cccnc23)c1 | 4.9 | 14.3 | 10.2 | 76.2 | 33.0 | 67.1*
